PubChem BioAssay
Calls of active or inactive are those of the source.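 How the source made its calls, unless noted: active means NADPH fluorescence slope more negative than the mean of all samples by about 3 SD, 99.7% confidence; inactive means the rest.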

Tests used:
[1] = inhibitors of TNFa-induced NFkB p65 translocation, primary screen, imaging, HUVEC, MLSMR starter and 10KST1 sets (AID 438;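 active means inhibition above 20% together with a positive visual image hit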;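 further: compound added about 3h40 before a 20 min TNFalpha stimulation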;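 on inhibition: signal is the nuclear over cytoplasmic p65 intensity ratio per well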); details: HUVEC TNFa-induced p65 nuclear translocation; cell count: measured here: nuclei count (cytotoxicity indicator), at 2.08 µM; inhibition: at 2 µM, stronger effect = higher value, 0% TNFa-plus-vehicle, 100% no-TNFa wells
[2] = inhibitors of mutant huntingtin aggregation, primary screen, imaging, exon1htt(103Q)mCFP cells, high-content imaging (AID 483;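 active means visual image review flags a hit and inhibition of aggregation exceeds 20%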;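 further: compound exposure lasted 3 days before fixation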;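 on nuclei count: percent of the per-plate median nuclei count of sample wells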); details: exon1htt(103Q)mCFP cell line, aggregate imaging, at 2 µM; inhibition of aggregation: stronger effect = higher value; nuclei count: measured here: cell count, toxicity
[3] = inhibitors of E-selectin induction by TNFa, primary screen, imaging, HUVEC, immunofluorescence, MLSMR starter and 10KST1 sets (AID 487;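 active means visually confirmed hit in the image check and inhibition above 20%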;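 on inhibition: signal is fraction of cell area covered by stained E-selectin grains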;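 on nuclei count: 100% = median nuclei count of all wells on the same plate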); details: HUVEC TNFalpha-induced E-selectin immunofluorescence imaging, at 2 µM; inhibition: stronger effect = higher value; nuclei count: measured here: cell number, toxicity
[4] = target: Voltage-gated potassium channel subunit beta-2 (Rattus norvegicus) (UniProt P62483); experiment: KvBeta enzyme negative modulators, primary screen, biochemical, NADPH fluorescence (AID 622;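 active means fluorescence slope higher than the sample average by over 3 SD, cut at about -0.22 in these data, passing the limit was not always enough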;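 further: slope of raw intensity against log time taken from 70 to 1610 s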); details: recombinant KvBeta, 4-cyanobenzaldehyde reduction, at 10 µM, stronger effect = higher value
Voltage-gated potassium channel subunit beta-2 (Rattus norvegicus), sequence (P62483 whole entry, looked up): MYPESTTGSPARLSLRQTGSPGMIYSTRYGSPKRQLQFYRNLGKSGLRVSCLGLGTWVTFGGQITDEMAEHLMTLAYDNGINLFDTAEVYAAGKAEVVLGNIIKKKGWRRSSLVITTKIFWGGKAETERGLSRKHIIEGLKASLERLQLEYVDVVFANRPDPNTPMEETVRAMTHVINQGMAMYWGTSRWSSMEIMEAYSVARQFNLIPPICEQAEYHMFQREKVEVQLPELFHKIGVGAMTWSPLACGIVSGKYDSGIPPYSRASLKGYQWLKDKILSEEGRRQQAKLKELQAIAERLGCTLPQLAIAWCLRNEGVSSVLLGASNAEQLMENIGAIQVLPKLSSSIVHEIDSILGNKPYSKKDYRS

[5] = target: Voltage-gated potassium channel subunit beta-2 (Rattus norvegicus) (UniProt P62483); experiment: KvBeta positive modulators, primary screen, biochemical, NADPH fluorescence (AID 623); details: Recombinant KvBeta, NADPH fluorescence decrease slope, 10 min; at 10 µM; stronger effect = lower value;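 further: fluorescence intensity change per second fitted from 20 to 320 s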
[6] = target: Alpha-2C adrenergic receptor (Homo sapiens) (UniProt P18825); experiment: modulators of alpha2C/GIRK thallium flux, primary screen, cell-based, HEK293 alpha2C/GIRK1/2 (AID 624;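 active means fluorescence slope after compound addition differing from the mean of all screened samples at 99.7% confidence, in either direction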;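 further: slope of fluorescence ratio to pre-addition baseline per second over 15 to 24 s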); details: thallium flux BTC fluorescence, at 10 µM, actives lie on both sides
Alpha-2C adrenergic receptor (Homo sapiens), sequence (P18825 whole entry, looked up): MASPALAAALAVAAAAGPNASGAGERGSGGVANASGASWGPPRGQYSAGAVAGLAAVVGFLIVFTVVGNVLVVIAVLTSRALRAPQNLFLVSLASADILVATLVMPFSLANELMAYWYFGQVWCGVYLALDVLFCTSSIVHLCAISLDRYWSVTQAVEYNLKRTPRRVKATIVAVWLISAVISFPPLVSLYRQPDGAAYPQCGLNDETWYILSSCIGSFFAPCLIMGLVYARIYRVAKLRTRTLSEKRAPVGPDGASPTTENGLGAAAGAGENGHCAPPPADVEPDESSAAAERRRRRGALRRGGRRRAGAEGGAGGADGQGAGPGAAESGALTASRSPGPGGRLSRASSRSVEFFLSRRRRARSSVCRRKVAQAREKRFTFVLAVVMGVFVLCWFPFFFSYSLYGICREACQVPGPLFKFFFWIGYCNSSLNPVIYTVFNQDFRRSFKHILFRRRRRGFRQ

[7] = inhibitors of Sendai virus-induced IRF3 signaling, primary screen, TLR/RLR signaling modifier project, cell-based, Sendai virus stimulus, luciferase, 10K MLSCN set (AID 602276;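 active means inhibition at or above 50% at 10 µM; inactive means inhibition below 50%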;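 further: firefly luciferase from ISG56 promoter only with Renilla not read in this screen; 0% = Sendai virus plus DMSO and 100% = medium plus DMSO without virus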); details: HEK293 RL24 IRF3 luciferase reporter, at 10 µM, stronger effect = higher value
[8] = inhibitors of poly I:C-induced TLR3 signaling, primary screen, cell-based, poly I:C stimulus, luciferase, 10K MLSCN set (AID 602277;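 active means inhibition of the reporter signal at or above 50%; inactive means inhibition below 50%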); details: HEK293-TLR3 RL24 IRF3 luciferase reporter, at 10 µM, stronger effect = higher value

Row | SMILES | cell count [1] | inhibition [1] | inhibition of aggregation [2] | nuclei count [2] [%] | inhibition [3] | nuclei count [3] [%] | fluorescence slope [4] | NADPH fluorescence slope [5] | slope [6] | inhibition [7] | inhibition [8]
1 | COc1cc(C2C(C#N)=C(C)NC3=C2C(=O)CC(C)(C)C3)ccc1O (stereo not drawn) | 422 | -1.9% (inactive) | 1% (inactive) | 103 | -15.6% (inactive) | 103 | -0.453 (inactive) | -2e-05 (inactive) | 0.00555 (inactive) | 8.2% (inactive) | 16.9% (inactive)
2 | Cn1cnc2c(N3CCCCC3)nccc21 | 720 | -31% (inactive) | 0.5% (inactive) | 97.8 | -88.5% (inactive) | 122 | -0.417 (inactive) | -0.000121 (inactive) | 0.00681 (inactive) | 7.97% (inactive) | 22.8% (inactive)
3 | Cc1cc(=O)oc(C)c1C(=O)O | 560 | -13.1% (inactive) | 20.6% (inactive) | 88.5 | -3.9% (inactive) | 114 | -0.451 (inactive) | -0.000139 (inactive) | 0.00558 (inactive) | 9.47% (inactive) | 25.5% (inactive)
4 | CC1=Nn2c(nnc2-c2cc(-c3ccccc3)n[nH]2)SC1 | 574 | -3.3% (inactive) | -6.6% (inactive) | 81.3 | 32.4% (inactive) | 87.4 | -0.617 (inactive) | -1.7e-05 (inactive) | 0.00561 (inactive) | 18.2% (inactive) | 32.9% (inactive)
5 | Cc1cc2ccccc2n1CCNC(=O)C1CC1 | 709 | -6.9% (inactive) | -3.6% (inactive) | 107 | -35% (inactive) | 120 | -0.42 (inactive) | -3.8e-05 (inactive) | 0.00596 (inactive) | 11.4% (inactive) | 33.2% (inactive)
6 | COc1ccc(C(=O)N2CCN(C3CCCCC3)CC2)c(OC)c1 | 324 | -0.9% (inactive) | -21.3% (inactive) | 83.3 | -48.1% (inactive) | 138 | -0.609 (inactive) | -1.5e-05 (inactive) | 0.00408 (inactive) | 1% (inactive) | 12.4% (inactive)
7 | NC(=O)C1CCN(c2nc(-c3ccccc3)nc3ccccc23)CC1 | 554 | -15.4% (inactive) | 2% (inactive) | 116 | 49.5% (inactive) | 92.8 | -0.46 (inactive) | -6.1e-05 (inactive) | 0.00467 (inactive) | 10% (inactive) | 8.01% (inactive)
8 | O=C1c2ccccc2C(Nc2ccc(F)cc2F)N1CCN1CCOCC1 (stereo not drawn) | 791 | 1.8% (inactive) | 19.4% (inactive) | 101 | -46.2% (inactive) | 124 | -0.416 (inactive) | -3.1e-05 (inactive) | 0.00478 (inactive) | 13.8% (inactive) | 38.8% (inactive)
9 | Cc1cc(NC(=O)CSc2nccn2-c2ccc(Cl)cc2)no1 | 505 | 4.2% (inactive) | -6.1% (inactive) | 106 | -65.5% (inactive) | 120 | -0.554 (inactive) | -8.5e-06 (inactive) | 0.00588 (inactive) | -5.68% (inactive) | -15.6% (inactive)
10 | COc1ccc(CC(=O)N2CCOCC2)cc1OC | 383 | -0.8% (inactive) | 4.3% (inactive) | 106 | -53.3% (inactive) | 111 | -0.428 (inactive) | -5.5e-05 (inactive) | 0.00535 (inactive) | 15.7% (inactive) | 26.1% (inactive)
11 | COc1ccc(-n2nc(C(=O)NCC(=O)NCC3CCCO3)c3ccccc3c2=O)cc1 (stereo not drawn) | 355 | -1.7% (inactive) | 13.1% (inactive) | 91.3 | -15.9% (inactive) | 100 | -0.435 (inactive) | -1.9e-05 (inactive) | 0.0067 (inactive) | 16.2% (inactive) | 23.6% (inactive)
12 | CC(NC(=O)c1ccco1)c1ccc2c(c1)OCCO2 (stereo not drawn) | 418 | 9.3% (inactive) | 10% (inactive) | 89.2 | -95% (inactive) | 105 | -0.431 (inactive) | -2.6e-05 (inactive) | 0.00638 (inactive) | 9.46% (inactive) | 15.1% (inactive)
13 | COc1ccc(C(=O)CN2C(=O)NC3(CCCc4ccccc43)C2=O)cc1OC (stereo not drawn) | 412 | -9% (inactive) | 2.7% (inactive) | 94.1 | 35.3% (inactive) | 87.2 | -0.51 (inactive) | -2.4e-05 (inactive) | 0.00564 (inactive) | 15.1% (inactive) | 13.4% (inactive)
14 | O=C(OCC(=O)c1cccs1)C1=COCCO1 | 656 | -7.6% (inactive) | -9.8% (inactive) | 105 | 5.3% (inactive) | 119 | -0.345 (inactive) | -2.7e-05 (inactive) | 0.00586 (inactive) | -24.9% (inactive) | -83.1% (inactive)
15 | COc1ccc(-n2c(Cc3cccn3C)nnc2SCC(=O)Nc2cccc(Cl)c2)cc1 | 583 | 36.1% (active) | 22.4% (inactive) | 85.2 | 1.8% (inactive) | 116 | -0.609 (inactive) | 1.6e-05 (inactive) | 0.00706 (inactive) | -2.83% (inactive) | 19.5% (inactive)
16 | CCOC(=O)N1CCC(NC(=O)Cc2ccc(-n3c(=O)[nH]c4ccccc4c3=O)cc2)CC1 | 753 | -5.8% (inactive) | -8.3% (inactive) | 112 | -35.8% (inactive) | 115 | -0.527 (inactive) | -1.5e-05 (inactive) | 0.00585 (inactive) | 0.617% (inactive) | -10.4% (inactive)
17 | COc1ccc(NC(C)=O)cc1NC(=O)CN1CCN(c2ccccn2)CC1 | 573 | -7% (inactive) | -1.2% (inactive) | 104 | -35.2% (inactive) | 74.8 | -0.526 (inactive) | -1.4e-05 (inactive) | 0.00596 (inactive) | -3.99% (inactive) | 0.164% (inactive)
18 | CC1(C)Cc2c(c(=S)nc(-c3ccccc3)n2CCO)CO1 | 278 | -0.5% (inactive) | 19% (inactive) | 109 | 41.7% (inactive) | 93.9 | -0.501 (inactive) | -5.3e-05 (inactive) | 0.006 (inactive) | 8.44% (inactive) | 23.5% (inactive)
19 | O=c1cc(CSc2nnnn2-c2ccccc2)nc2scc(-c3ccccc3)n12 | 444 | 8.1% (inactive) | -10.9% (inactive) | 114 | -101% (inactive) | 139 | -0.415 (inactive) | -1.1e-05 (inactive) | 0.004 (inactive) | 1.29% (inactive) | 12% (inactive)
20 | CCOC(=O)N1CCC(N2C(=O)c3ccccc3C2Nc2ccccc2C)CC1 (stereo not drawn) | 568 | 5.8% (inactive) | -4% (inactive) | 98.2 | -22.5% (inactive) | 106 | -0.531 (inactive) | -3.2e-05 (inactive) | 0.00624 (inactive) | 3.88% (inactive) | 36.9% (inactive)
21 | COc1ccc2c(c1)C1(Nc3ccccc3-c3nc4ccccc4n31)C(=O)N2 (stereo not drawn) | 240 | 5.7% (inactive) | 11.7% (inactive) | 78 | 13.2% (inactive) | 110 | -0.493 (inactive) | -4.6e-05 (inactive) | 0.00486 (inactive) | 17.4% (inactive) | 36.3% (inactive)
22 | CC(C)C(C(=O)Nc1ccc2c(c1)OCO2)N1C(=O)c2ccccc2C1=O (stereo not drawn) | 696 | -1% (inactive) | 10.6% (inactive) | 109 | 77.1% (active) | 85 | -0.411 (inactive) | -8.9e-05 (inactive) | 0.00641 (inactive) | 14.6% (inactive) | 25.5% (inactive)
23 | CC(C)c1ccc(CNc2ccc(N3CCOCC3)cc2)cc1 | 700 | -11.3% (inactive) | -26.2% (inactive) | 117 | -54.6% (inactive) | 119 | -0.316 (inactive) | -4.8e-05 (inactive) | 0.00466 (inactive) | -21.7% (inactive) | -43.5% (inactive)
24 | O=C1c2ccccc2C(Nc2ccc3nc(-c4cccnc4)[nH]c3c2)N1Cc1ccco1 (stereo not drawn) | 493 | -9.4% (inactive) | 23.2% (inactive) | 90 | -24.3% (inactive) | 93.2 | -0.58 (inactive) | -3.1e-06 (inactive) | 0.00653 (inactive) | -7.53% (inactive) | -13.9% (inactive)
25 | COc1ccc(S(=O)(=O)NCC(c2cccnc2)N2CCN(C)CC2)cc1C (stereo not drawn) | 600 | -1.8% (inactive) | -1.7% (inactive) | 84.8 | 2% (inactive) | 105 | -0.586 (inactive) | -1.6e-05 (inactive) | 0.00609 (inactive) | 4.66% (inactive) | 29.1% (inactive)
26 | O=C(C1CCC(CNS(=O)(=O)c2cccc3cccnc23)CC1)N1CCCC1 (stereo not drawn) | 711 | 5.5% (inactive) | -15.3% (inactive) | 67.8 | -43.8% (inactive) | 112 | -0.549 (inactive) | -1.6e-05 (inactive) | 0.00608 (inactive) | -0.546% (inactive) | 14.6% (inactive)
27 | CN(C(=O)C1CCOC1)c1nnc(-c2cccnc2)s1 (stereo not drawn) | 745 | -12.4% (inactive) | 15.3% (inactive) | 67.6 | -41.7% (inactive) | 116 | -0.502 (inactive) | -1.1e-05 (inactive) | 0.0059 (inactive) | -22% (inactive) | -24.2% (inactive)
28 | CC(=O)Nc1ccc(S(=O)(=O)N2CCN(c3cc(C)nc4ccccc34)CC2)cc1 | 730 | -9.1% (inactive) | 35.3% (inactive) | 123 | -87.3% (inactive) | 120 | -0.31 (inactive) | -7.9e-05 (inactive) | 0.00466 (inactive) | 5.87% (inactive) | 13.2% (inactive)
